Measurements taken from the supplement of paper PMC6555819.

Key:
Assay in all cases: PBM binding z-score (relative to random genomic background probes); higher = stronger binding; sequences stand for … in GC…GCGATTGACAGCGTAGAATGAAGG
[1] = tested on: PPARg:RXRa IVT, anti-PPARg (NR concentration 270 nM, RXRa partner concentration 90 nM)
How it was run: (§1)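 Ligand-free nuclear receptor dimers were applied to custom Agilent 4×180K protein-binding microarrays whose double-stranded probes carried direct-repeat seeds, single-nucleotide variants, half-site ablations and random human genomic background sequences in 34-nt variable regions. Incubation lasted 1 h. Binding z-scores were computed against the random background probes from regression-normalized fluorescence.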

[2] = tested on: PPARg DBDmut:RXRa IVT, anti-PPARg (DBD mutation: PPARg1 K132A/R137A, NR concentration 270 nM, RXRa partner concentration 90 nM)
How it was run: as §1

[3] = tested on: PPARg DBDmut IVT, anti-PPARg (DBD mutation: PPARg1 K132A/R137A, NR concentration 270 nM)
How it was run: as §1

[4] = tested on: PPARg homodimer (NR concentration 180 nM)
How it was run: as §1

[5] = tested on: PXR homodimer (NR concentration 270 nM)
How it was run: as §1

[6] = tested on: RARa homodimer (NR concentration 270 nM)
How it was run: as §1

[7] = tested on: RARb homodimer (NR concentration 270 nM)
How it was run: as §1

[8] = tested on: RARa:RXR (NR concentration 270 nM, RXRa partner concentration 90 nM)
How it was run: as §1

[9] = tested on: RARb:RXRa (NR concentration 270 nM, RXRa partner concentration 90 nM)
How it was run: as §1

[10] = tested on: PXR:RXRa (NR concentration 270 nM, RXRa partner concentration 90 nM)
How it was run: as §1

Sequence	PBM binding z-score [1]	PBM binding z-score [2]	PBM binding z-score [3]	PBM binding z-score [4]	PBM binding z-score [5]	PBM binding z-score [6]	PBM binding z-score [7]	PBM binding z-score [8]	PBM binding z-score [9]	PBM binding z-score [10]
CAAACGAGGTCAAAGGTCAAAGTCGAGCCAACCA	8.38	5.96	5.7	7.87	5.27	6.67	5.59	–	–	–
CTATGTAGGTTAAGGGAGTCATTCAGTTTGAAAG	6.74	–	–	0.863	0.389	0.236	0.609	0.462	0.814	–
CTATGTAGGTCAAGGGGGTCATTCAGTTTGAAAG	9.07	–	–	5.3	13.1	2.29	4.85	–	5.06	–
CGAACAAGGTCACCAGGACAGTGAAGAGGTTGGA	6.18	–	1.95	4.85	1.1	3.06	4.07	5.71	5.3	4.68
CGAACTAGGTCAAAGGACATTGAAAGGCGACGTA	8.46	–	2.63	2.37	0.177	0.467	3.01	2.7	3.96	1.39
CCGAGGAGGTTACGAGGGGGCATTCAGTGCGAAT	3.07	–	–	1.6	6.9	-0.256	2.52	3.97	2.89	6.25
TGTCAAAGTTCAAAGGTCACGTAAGTATCCACAC	6.64	4.45	3.14	6.73	5.82	5.52	5.93	–	–	–
CGAACTAGGTCGCCAGGACAGTGAAGAGGTTGGA	5.49	–	-0.449	-0.09	-0.264	-0.715	1.04	0.141	1.48	-0.103
CCGAGTAGGTTACTAGGGGGCATTCAGTGCGAAT	4.9	–	–	1.47	6.49	0.177	2.16	2.34	1.92	4.21
CAAACGAGGTCACGAAAGGTCAAAGTCGAATGAC	7.7	2.28	3.02	7.67	9.37	5.09	6.1	–	–	–
TCTCGGAGGTCACGAAAGGTCAGAGCTCGACATC	6.3	1.39	2.35	6.9	3.6	5.11	6.12	–	–	–
CGAACGAGGTCACCAGGACAGTGAAGAGGTTGGA	6.99	–	-0.0539	3.06	0.985	1.08	4.89	5.85	–	5.37
TCTAGTAGGTCAAAGGTCACACACTCGAAATGCG	9.26	6.06	3.11	7.45	2.56	5.05	5.5	–	–	–
CAAACAAGGTCACCGGAAGGTCAAAGTCCGCATG	6.66	3.88	3.51	10.2	4.84	5.98	5.88	–	–	–
TCGAGTAGGTCACGGGGGCATTCAGGGATGAAGA	7.67	–	–	3.98	1.77	1.36	4.32	5.53	4.66	4.92
CGTCAAAGGTCATAGGAGGTCAGTGAAGACAGAT	6.23	1.59	3.77	5.41	4.17	3.82	5.95	–	–	–
CCTACTGGGTCACGAAAGGTCATTGATTCAGTGA	8.65	1.64	2.22	4.41	2.09	2.35	5.9	–	–	–
CCGAGTAGGTTACGAGGGGTCATTCAGTGCGAAT	4.3	–	–	4.32	10.4	1.29	3.68	6.71	3.35	–
GCTTACGGGTCAAAGGTCATAGCATGAATAGAAT	7.02	2.05	1.67	4.66	1.47	2.21	5.12	–	–	–
CCTACTGGGTCAAAGGTCATTGATTCCAATGCTC	8.67	3.67	3.47	7.2	3.3	2.65	5.06	–	–	–

Sequence	PBM binding z-score [1]	PBM binding z-score [2]	PBM binding z-score [3]	PBM binding z-score [4]	PBM binding z-score [5]	PBM binding z-score [6]	PBM binding z-score [7]	PBM binding z-score [8]	PBM binding z-score [9]	PBM binding z-score [10]
ATATGTAGGTTAGGGTCAGTCAGAAAGTAGGGAA	6.71	–	1.66	2.59	1.6	2.63	3.34	3.41	3.22	2.64
CTATGTAGGTTAGGGGGGTCATTCAGTTTGAAAG	6.9	–	–	4.93	11.2	3.17	4.06	5.88	4.13	6.22
CAAACAAGGTCACAGAGGTCAAAGTCCGTGCGTA	7.16	3.22	4.2	6.67	14.1	3.72	5.85	–	–	–
CAAACAAGGTCACGAAAGGTCAAAGTCGAATGAC	7.11	3.1	3.53	8.44	7.51	5.3	6.14	–	–	–
ATCGAAAGGTCAAAGGTGAGTATACCCACCCGAA	6.1	3.13	3.86	4.41	1.6	3.03	5.31	–	–	–
CCAACTAGGTCAAAGGACAGTGAAAGGCGACGTA	7.88	–	0.729	1.68	0.436	0.964	3.15	2.36	4.07	1.09
CCTGCTAGGTCAAAGGTCAGCTAAAGCAGCTCGC	7.37	3.16	2.19	7.33	0.666	3.79	4.91	–	–	–
CGAACTAGGTCTAAGGACAGTGAAAGGCGACGTA	1.78	–	-0.598	-0.156	-0.563	-0.52	0.133	0.0659	0.287	-0.521
CCGAATAGGTTACGAGGGGGCATTCAGTGCGAAT	3.59	–	–	2.64	5.9	0.865	2.69	3.8	2.89	5.5
CGAACTAGGTCAAGGGACAGTGAAAGGCGACGTA	8.18	–	0.0336	1.42	-0.504	0.0645	2.99	1.71	3.92	0.929
GCTTAGGGGTCAAAGGTTATAGCATGAATAGAAT	6.52	3.02	2.44	2.86	1.2	1.8	4.64	–	–	–
TCGTGTAGGTTACGGGGGCATTCAGGGATGAAGA	6.27	–	–	3.1	2.98	1.46	2.92	3.71	3.34	3.98
CTATGTGGGTTAAGGGGGTCATTCAGTTTGAAAG	7.71	–	–	6.11	12.1	3.73	4.44	5.68	3.91	6.07
CTATGTAGGTTACGGGGGTCATTCAGTTTGAAAG	7.98	–	–	2.65	10.9	0.56	4.09	6.09	3.71	6.2
GCTTAAGGGTCAAAGGTTATAGCATGAATAGAAT	5.94	2.24	1.36	4.8	0.657	1.94	4.32	–	–	–
CCTTAGGGGTCACGAGGTTATAGCACGACGAGCG	6.5	3.28	2.27	5.3	0.897	2.78	5.21	–	–	–
CCGAGAAGGTTACGAGGGGGCATTCAGTGCGAAT	2.5	–	–	2.11	5.71	0.612	2.66	4.07	3.24	5.85
ATATGTAGGTTGGGGTCATTCAGAAAGTAGGGAA	4.46	–	2.36	3.59	3.64	3.34	4.06	6.42	3.75	6.18
TTACCAAGGTCAAAGGTCGTTGATGCACGCCTTG	6.12	2.16	2.19	4.12	2.27	1.08	4.89	–	–	–
